In PubChem BioAssay (NCI):
About 83,000 compounds went through this panel and 20% of them were active in at least one assay; those are over-represented in the sample as a whole.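 48-hour exposure, single concentration, 96-well plates; percent growth endpoint where 0 means no net growth. Active: below 10.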 Active and inactive are the calls of the source.

The molecules below were run on SN12C renal (assay: NCI-60 one-dose screen, 48 h (100 = growth as untreated, 0 = no growth, -100 = all killed)). Conditions: 10 µM unless noted.
Procedure: Growth inhibition of the SN12C human tumor cell line is measured as a screen for anti-cancer activity. Cells are grown in 96 well plates and exposed to the test compound for 48 hours. Compounds are tested at a single concentration, which is 10^-5 M for most compounds. The reported endpoint is percent growth (GI% or GIPRCNT), where numbers from 0 - 100% represent growth inhibition, and numbers from -100% - 0 represent cell death. For example, a value of 40 represents 60% growth inhibition. A value of 0 means no net growth occurred over the course of the experiment. A value of -40 indicates 40% of cells at the beginning of the experiment died by the end of the experiment. A value of -100 means all cells are dead at the end of the experiment.
NCI-60 Human Tumor Cell Lines Screen was performed using the standard one-dose NCI protocol, which is described in more detail at https://dtp.cancer.gov/discovery_development/nci-60/default.htm.
Compounds with GIPRCNT values below 10 were considered active. Activity score was based on GIPRCNT using the following formula: […]
Score is 0 for GIPRCNT values of 100 or above, 50 for GIPRCNT values of 0, and 100 for GIPRCNT values of -100.
For `CCOC(=O)c1cnc2cc(Cl)c(F)cc2c1Nc1cccc(NS(C)(=O)=O)c1`, the growth was 100% (inactive). `CN(C)c1ccc(C2Nc3ccccc3-n3cccc32)cc1` (stereo not given) was tested, and the growth was 89.5% (inactive). With `C#Cc1nc(Nc2cc(C)[nH]n2)c2ccccc2n1` the growth was -31.6% (active). `CCN1CCN(Cc2ccc(NC(=O)Nc3nc4ccc(Oc5ccnc(C(=O)NC)c5)cc4s3)cc2C(F)(F)F)CC1` was tested, and the growth was -75.4% (active). With `O=C1C(=O)N(CCCCn2cc(CO)nn2)c2ccccc21` the growth was 104% (inactive). In the case of `COc1ccc(C(=O)c2sc3nc(-c4ccccc4OC)ccc3c2N)cc1OC`, the growth is reported as 66.1% (inactive). In the case of `CC1=NNC(=O)C1C` (stereo not given), the growth is reported as 96.1% (inactive). `O=C(O)C(O)C(O)C(=O)O.[NH-]C1CCCCC1[NH-].[Pt+2]` (stereo not given) was tested, and the growth was 106% (inactive). In the case of `CCN(CC)CCCC(C)N/C(=C1\C(=O)NC(=O)\C1=C(/NC(C)CCCN(CC)CC)c1cccc(OC)c1)c1cccc(OC)c1` (stereo not given), the growth is reported as 9.96% (active). For `CS(=O)(=O)c1ccc(-c2cnc3ccc(-c4cccc(S(C)(=O)=O)c4)nn23)cc1`, the growth was 46.8% (inactive). `Oc1cccc(Nc2nccc(-c3ccc4ccccc4c3)n2)c1` was tested, and the growth was 33.8% (inactive). For `O=c1c2cccc3c(Nc4c(F)cccc4F)ccc(c32)c2nc3ccccc3n12`, the growth was 93.8% (inactive). For `C(=N\Nc1nnn(Cc2ccccc2)n1)/c1ccccc1`, the growth was 67.5% (inactive). `S=c1[nH]nc(CSc2ncnc3c2c(-c2ccccc2)cn3-c2ccc(Cl)cc2)o1` was tested, and the growth was 92.8% (inactive). `O=C1Nc2ccccc2C12CC(c1ccccc1)=NN2` (stereo not given) was tested, and the growth was 68.6% (inactive). For `O=C(NCc1cccc(C(F)(F)F)c1)[C@H](CCC(=O)N1CCN(C2CCCCC2)CC1)N1C(=O)[C@@H](N2C(=O)OC[C@@H]2c2ccccc2)[C@H]1/C(Cl)=C/c1ccccc1`, the growth was 37.1% (inactive). For `CCOC(=O)c1c2c(n3ccc(NC(=O)CCN(CC)CC)cc13)C(=O)c1ncccc1C2=O`, the growth was 27.6% (inactive). In the case of `COc1ccc(C2CC(=O)Nc3c2c(C)nn3-c2nc3ccccc3[nH]2)cc1` (stereo not given), the growth is reported as 103% (inactive). `CC(=O)C1=C(O)C=C2Oc3c(C(=O)/C=C/c4c(Cl)cccc4Cl)c(O)c(C)c(O)c3[C@]2(C)C1=O` was tested, and the growth was -30.9% (active). `C=C1CC2(OC1=O)C(=O)N(CCCCCCCCCCCCN1C(=O)C3(CC(=C)C(=O)O3)c3ccccc31)c1ccccc12` (stereo not given) was tested, and the growth was 53.1% (inactive). `N#Cc1ccc(NC(=O)Nc2ccc(Cc3ccc(NC(=O)Nc4ccc(C#N)cc4)cc3)cc2)cc1` was tested, and the growth was 29.5% (inactive). For `O=c1c2c3c(sc2n2c(CCl)nnc2n1Cc1ccccc1)CCCC3`, the growth was -82.8% (active). `COc1ccc(C(=O)c2sc3nc4c(cc3c2N)CCCC4)cc1OC` was tested, and the growth was 62.8% (inactive). With `COc1ccc(S(=O)(=O)NCCNc2nccc(-c3c(-c4cccc(N)c4)nc4sccn34)n2)cc1` the growth was 95.7% (inactive). With `COC1C/C(=N\O)C2OC(c3ccccc3)OCC2O1` (stereo not given) the growth was 104% (inactive). `O=c1cc(-c2ccccc2)[nH]c2ccccc12` was tested, and the growth was 91.6% (inactive). With `C=C1C(=O)O[C@H]2[C@H]1CC/C(Cn1cc(Cc3c[nH]c4ccccc34)nn1)=C\CC[C@@]1(C)O[C@@H]21` the growth was 39.4% (inactive). In the case of `Cc1cc(Nc2nc(N3CCN(C)CC3)nc3ccccc23)n[nH]1`, the growth is reported as 68.1% (inactive). With `COc1ccc(-c2c3c(nc4n[nH]c(-c5ccc(Cl)cc5)c24)-c2ccccc2C(=O)C3=O)cc1` the growth was 12% (inactive). With `Cc1ccc2cnc(N)c(C#Cc3cncc(C(=O)Nc4ccc(CN5CCN(C)CC5)c(C(F)(F)F)c4)c3)c2c1` the growth was -97.5% (active). For `COCCOC(=O)C1=C(C)NC(=S)NC1c1ccc2c(c1)OCO2` (stereo not given), the growth was 104% (inactive). In the case of `COc1ccc(-c2nc(Nc3cc(C)[nH]n3)c3ccccc3n2)cc1`, the growth is reported as 40.1% (inactive). In the case of `Oc1cc(O)c2c(=S)cc(-c3ccc(Cl)cc3)oc2c1`, the growth is reported as 25.5% (inactive). In the case of `Nc1nc(SCc2ccccc2)c2ncn(C3CCCC3)c2n1`, the growth is reported as 107% (inactive). For `COc1ccc(CN2C(=O)/C(=C\c3cc(OC)c(OC)c(OC)c3)c3cc(OC)ccc32)cc1`, the growth was 18% (inactive). For `NCc1cn2cc(Cl)sc2n1`, the growth was 105% (inactive). `COc1cc(/C=C2\CN(C(=O)CCN3CCC(=NO)CC3)C/C(=C\c3cc(OC)c(OC)c(OC)c3)C2=O)cc(OC)c1OC` was tested, and the growth was -9.11% (active). With `CCN(C(=O)CN1CCN(c2cc3c(cc2F)c(=O)c(C(=O)O)cn3C2CC2)CC1)c1nc(-c2ccc(OC)cc2)cs1` the growth was 9.96% (active). `c1ccc2c(Nc3cccc4ccccc34)cccc2c1` was tested, and the growth was 58.8% (inactive). For `CN1CCN(Cc2ccc(NC(=O)c3[nH]ncc3Nc3ncnc4[nH]ccc34)cc2)CC1`, the growth was 13.3% (inactive).
